Test [1] can be described thus: small molecules captured by biotinylated probe aFSTL3 – biochemical, small-molecule microarray, fluorescence 635/667, stem cell growth factor project, primary screen (AID 1064).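 Also: measures binding of the biotinylated anti-FSTL3 antibody to printed compounds.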 Conditions: higher = more signal.
The nature of test [2]: binders from COS7 lysate, DM2A8 probe, primary screen, torsin A project, cell lysate, small-molecule microarray, fluorescence 635/667 (AID 1065). Conditions: higher = more signal, COS7 lysate expressing mutant human TOR1A.
Test [3] is described as follows: small molecules captured by biotinylated probe aFGF2 – biochemical, small-molecule microarray, fluorescence 635/667, stem cell growth factor project, primary screen (AID 1067).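 Also: measures binding of biotinylated aFGF2 protein to printed compounds on slides; z-score merges feature fluorescence and signal-to-noise across triplicate slides.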 As to conditions: higher = more signal.
The nature of test [4]: small molecules captured by biotinylated probe aFGF10 – biochemical, small-molecule microarray, fluorescence 635/667, stem cell growth factor project, primary screen (AID 1071).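 Also: score merges 667 nm spot intensity and signal to noise from triplicate slides.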 Conditions: higher = more signal.
Test [5] deals with Neurogenic locus notch homolog protein 2 (Homo sapiens) (UniProt Q04721). Put plainly: small molecules binding Notch2 protein – biochemical, small-molecule microarray, 635 nm fluorescence, stem cell growth factors, primary screen (AID 1073). Conditions: higher = more signal.
Test [6] deals with Pro-neuregulin-1, membrane-bound isoform (Homo sapiens) (UniProt Q02297). Put plainly: small molecules binding neuregulin-1 protein – biochemical, small-molecule microarray, fluorescence 635/667, psychiatric disease protein project, primary screen (AID 1075).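 Also: score combines 667 nm spot fluorescence with signal to noise.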 As to conditions: NRG1 binding, 635 nm fluorescence, higher = more signal.
Test [7] relates to Neuregulin-1 EGF-like domain. Kind of test: small molecules binding NRG1 EGF domain – biochemical, small-molecule microarray, 635 nm fluorescence, primary screen (AID 1081).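 Also: binding of the protein to compounds printed on small-molecule microarray slides.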 Conditions: higher = more signal.
Test [8] can be described thus: FRG1 expression reporter modulators in myotubes – cell-based, C2C12 myotubes, firefly/Renilla luciferase, luminescence, FRG1 inhibition for FSHD, primary screen (AID 1084). As to conditions: FRG1 promoter luciferase, higher = more signal, called active from +8 up or from −8 down.
The nature of test [9]: small molecules captured by biotinylated probe aFST – biochemical, small-molecule microarray, fluorescence 635/667, stem cell growth factor project, primary screen (AID 1086).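 Also: score merges 667 nm fluorescence with signal-to-noise of each printed compound spot.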 Conditions: higher = more signal.
Test [10] is described as follows: binders of probe aHhip on microarray, primary screen, stem cell growth factor project, biochemical, small-molecule microarray, fluorescence 635/667 (AID 1087).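 Also: score merges spot fluorescence at 667nm with spot signal to noise ratio.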 Conditions: higher = more signal.
Test [11] relates to PRMT1 (protein arginine N-methyltransferase 1). Put plainly: small molecules binding arginine methyltransferase PRMT1 – biochemical, small-molecule microarray, 635 nm fluorescence, primary screen (AID 1088).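 Also: binding of Prmt1 protein to compounds spotted on small-molecule microarray slides.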 As to conditions: higher = more signal.
Test [12] is described as follows: growth effects on S. cerevisiae YJM789 – YJM789 clinical isolate, OD600, 24 h, basal, primary screen (AID 1089).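 Also: growth of clinical yeast isolate S. cerevisiae YJM 789 seeded 1000 cells per well; test concentration not given here.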 As to conditions: higher = more signal, called active from +8 up or from −8 down.
Test [13] in a line: S. pombe growth modifiers, basal conditions – strain 972, OD600, 24 h, no modulator, primary screen (AID 1090).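 Also: basal condition with compound alone and no growth modifier present; test concentration not given here.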 Conditions: S. pombe 972 growth, higher = more signal, called active from +8 up or from −8 down.
Test [14] in a line: budding yeast growth modifiers under rapamycin – strain BY4716, OD600, 96 h, primary screen (AID 1091). Also: test concentration not given here. As to conditions: S. cerevisiae BY4716 + rapamycin, higher = more signal, called active from +8 up or from −8 down.
Test [15] concerns the target Torsin-1A-interacting protein 2 (Homo sapiens) (UniProt Q8NFQ8). Kind of test: small molecules binding lysate-expressed LULL1 – cell lysate, human LULL1 lysate, 635/667 nm fluorescence, primary screen (AID 1092).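 Also: probe is lysate of COS7 cells overexpressing human LULL1; score merges per-feature 667 nm fluorescence with signal-to-noise.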 Conditions: small-molecule microarray, hLULL1 lysate binding, 635 nm fluorescence; higher = more signal.
The nature of test [16]: optical density change of DRC41 E. coli – strain DRC41, OD650, 24 h, E. coli filamentation project, primary screen (AID 1093).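 Also: MC1000 strain lacking acrAB efflux and sulA so SOS filamentation is blocked; test concentration not given here.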 As to conditions: E. coli DRC41 growth, higher = more signal, called active from +8 up or from −8 down.
Test [17] in a line: probe aLefty2 binding to arrayed compounds – biochemical, biotinylated probe, 635/667 nm fluorescence, primary screen (AID 1094).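 Also: score merges spot fluorescence near 667 nm with spot signal-to-noise ratio.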 As to conditions: small-molecule microarray, higher = more signal.
Test [18] has as its system Noggin (protein binding on small-molecule microarray). Put plainly: small molecules binding Noggin protein – biochemical, 635/667 nm fluorescence, primary screen (AID 1095).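 Also: score merges 667 nm feature fluorescence with signal to noise over triplicate slides.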 As to conditions: 635 nm fluorescence, higher = more signal.
Test [19] addresses Neurogenic locus notch homolog protein 3 (Homo sapiens) (UniProt Q9UM47). Kind of test: small molecules binding NOTCH3 protein – biochemical, 635/667 nm fluorescence, primary screen (AID 1096). As to conditions: small-molecule microarray, 635 nm fluorescence, higher = more signal.
Test [20] can be described thus: probe aEGFR binding to arrayed compounds – biochemical, biotinylated probe, 635/667 nm fluorescence, primary screen (AID 1097).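 Also: probe is a biotinylated anti-EGFR antibody binding compounds printed on slides; score combines fluorescence near 667 nm and signal to noise of each spot.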 Conditions: small-molecule microarray, higher = more signal.

For 5 compounds, composite z-score and z-score results are on record in PubChem BioAssay.

Activity calls are given as the source filed them.

Chain of Torsin-1A-interacting protein 2 (Homo sapiens) (Q8NFQ8 whole entry, looked up): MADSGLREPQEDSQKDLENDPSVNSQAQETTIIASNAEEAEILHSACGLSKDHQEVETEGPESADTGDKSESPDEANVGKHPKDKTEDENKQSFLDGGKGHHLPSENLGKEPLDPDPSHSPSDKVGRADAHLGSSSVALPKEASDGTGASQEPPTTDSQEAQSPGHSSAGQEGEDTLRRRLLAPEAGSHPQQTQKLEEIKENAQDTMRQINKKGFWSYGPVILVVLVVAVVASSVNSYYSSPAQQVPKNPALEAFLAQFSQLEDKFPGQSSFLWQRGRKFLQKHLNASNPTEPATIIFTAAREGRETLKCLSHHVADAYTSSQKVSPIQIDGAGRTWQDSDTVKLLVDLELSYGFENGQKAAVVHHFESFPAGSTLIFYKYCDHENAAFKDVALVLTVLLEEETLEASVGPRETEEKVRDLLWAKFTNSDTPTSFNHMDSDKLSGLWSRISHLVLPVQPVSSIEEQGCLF
Chain of Neurogenic locus notch homolog protein 2 (Homo sapiens) (Q04721 whole entry, looked up, canonical isoform): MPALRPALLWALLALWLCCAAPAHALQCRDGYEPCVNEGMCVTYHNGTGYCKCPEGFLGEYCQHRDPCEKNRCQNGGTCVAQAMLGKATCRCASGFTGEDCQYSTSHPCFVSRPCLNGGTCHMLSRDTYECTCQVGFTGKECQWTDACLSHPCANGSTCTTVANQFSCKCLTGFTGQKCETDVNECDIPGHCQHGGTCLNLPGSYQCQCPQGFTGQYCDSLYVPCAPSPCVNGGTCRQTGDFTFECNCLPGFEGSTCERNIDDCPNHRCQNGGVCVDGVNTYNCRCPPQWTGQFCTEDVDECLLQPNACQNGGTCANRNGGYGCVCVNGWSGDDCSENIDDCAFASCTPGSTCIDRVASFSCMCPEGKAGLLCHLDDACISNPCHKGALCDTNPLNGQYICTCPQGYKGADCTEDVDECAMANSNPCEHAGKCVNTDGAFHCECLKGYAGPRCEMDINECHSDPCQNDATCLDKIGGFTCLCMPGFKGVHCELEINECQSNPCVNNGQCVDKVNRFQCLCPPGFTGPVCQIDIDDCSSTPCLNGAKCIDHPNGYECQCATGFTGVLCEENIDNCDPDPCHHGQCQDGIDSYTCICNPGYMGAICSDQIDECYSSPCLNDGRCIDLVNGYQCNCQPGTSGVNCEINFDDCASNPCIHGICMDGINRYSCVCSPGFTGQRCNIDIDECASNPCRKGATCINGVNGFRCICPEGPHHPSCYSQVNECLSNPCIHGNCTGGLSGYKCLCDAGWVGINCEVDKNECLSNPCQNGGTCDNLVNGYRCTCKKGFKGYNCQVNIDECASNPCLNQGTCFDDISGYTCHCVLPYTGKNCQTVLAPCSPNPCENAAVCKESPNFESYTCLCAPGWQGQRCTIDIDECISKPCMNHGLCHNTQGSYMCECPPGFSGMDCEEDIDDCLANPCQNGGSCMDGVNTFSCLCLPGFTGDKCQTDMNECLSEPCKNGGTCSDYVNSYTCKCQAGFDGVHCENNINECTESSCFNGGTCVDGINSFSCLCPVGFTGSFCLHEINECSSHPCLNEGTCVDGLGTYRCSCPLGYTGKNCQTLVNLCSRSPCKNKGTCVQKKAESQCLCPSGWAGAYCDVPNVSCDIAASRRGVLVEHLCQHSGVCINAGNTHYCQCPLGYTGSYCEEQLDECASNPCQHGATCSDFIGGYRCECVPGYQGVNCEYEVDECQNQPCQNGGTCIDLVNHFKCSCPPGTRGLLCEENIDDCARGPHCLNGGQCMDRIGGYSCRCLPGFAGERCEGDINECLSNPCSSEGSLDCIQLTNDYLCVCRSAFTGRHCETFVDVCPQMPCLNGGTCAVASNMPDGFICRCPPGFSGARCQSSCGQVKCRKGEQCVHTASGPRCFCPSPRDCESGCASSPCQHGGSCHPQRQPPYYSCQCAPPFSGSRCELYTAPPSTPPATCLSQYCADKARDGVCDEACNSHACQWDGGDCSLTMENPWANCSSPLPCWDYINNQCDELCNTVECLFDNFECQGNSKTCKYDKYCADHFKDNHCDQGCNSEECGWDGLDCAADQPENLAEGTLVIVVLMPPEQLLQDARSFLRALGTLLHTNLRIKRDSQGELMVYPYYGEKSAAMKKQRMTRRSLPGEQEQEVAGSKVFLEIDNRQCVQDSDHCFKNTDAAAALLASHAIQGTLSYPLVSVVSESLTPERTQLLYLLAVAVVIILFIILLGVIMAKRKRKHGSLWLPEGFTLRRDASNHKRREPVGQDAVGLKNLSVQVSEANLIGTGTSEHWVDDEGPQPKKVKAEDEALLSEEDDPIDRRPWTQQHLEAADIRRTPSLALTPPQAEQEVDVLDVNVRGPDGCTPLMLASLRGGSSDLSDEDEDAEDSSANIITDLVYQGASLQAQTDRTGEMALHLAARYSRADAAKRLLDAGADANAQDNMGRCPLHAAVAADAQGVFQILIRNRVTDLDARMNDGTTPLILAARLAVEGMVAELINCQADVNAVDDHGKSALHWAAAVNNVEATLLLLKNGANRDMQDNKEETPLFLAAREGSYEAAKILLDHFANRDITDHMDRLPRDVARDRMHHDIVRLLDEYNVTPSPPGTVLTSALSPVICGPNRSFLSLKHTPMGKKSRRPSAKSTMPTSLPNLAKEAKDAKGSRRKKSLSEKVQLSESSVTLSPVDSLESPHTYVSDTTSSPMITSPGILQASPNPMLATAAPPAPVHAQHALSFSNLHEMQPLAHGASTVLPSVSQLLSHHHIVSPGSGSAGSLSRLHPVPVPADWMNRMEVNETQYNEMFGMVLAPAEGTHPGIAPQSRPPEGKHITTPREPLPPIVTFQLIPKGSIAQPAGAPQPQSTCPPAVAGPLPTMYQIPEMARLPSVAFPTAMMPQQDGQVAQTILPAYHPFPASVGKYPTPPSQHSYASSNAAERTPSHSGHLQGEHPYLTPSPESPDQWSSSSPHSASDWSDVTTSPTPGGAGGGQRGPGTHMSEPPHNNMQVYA
Chain of Pro-neuregulin-1, membrane-bound isoform (Homo sapiens) (Q02297 whole entry, looked up, the tested form may be a part, canonical isoform): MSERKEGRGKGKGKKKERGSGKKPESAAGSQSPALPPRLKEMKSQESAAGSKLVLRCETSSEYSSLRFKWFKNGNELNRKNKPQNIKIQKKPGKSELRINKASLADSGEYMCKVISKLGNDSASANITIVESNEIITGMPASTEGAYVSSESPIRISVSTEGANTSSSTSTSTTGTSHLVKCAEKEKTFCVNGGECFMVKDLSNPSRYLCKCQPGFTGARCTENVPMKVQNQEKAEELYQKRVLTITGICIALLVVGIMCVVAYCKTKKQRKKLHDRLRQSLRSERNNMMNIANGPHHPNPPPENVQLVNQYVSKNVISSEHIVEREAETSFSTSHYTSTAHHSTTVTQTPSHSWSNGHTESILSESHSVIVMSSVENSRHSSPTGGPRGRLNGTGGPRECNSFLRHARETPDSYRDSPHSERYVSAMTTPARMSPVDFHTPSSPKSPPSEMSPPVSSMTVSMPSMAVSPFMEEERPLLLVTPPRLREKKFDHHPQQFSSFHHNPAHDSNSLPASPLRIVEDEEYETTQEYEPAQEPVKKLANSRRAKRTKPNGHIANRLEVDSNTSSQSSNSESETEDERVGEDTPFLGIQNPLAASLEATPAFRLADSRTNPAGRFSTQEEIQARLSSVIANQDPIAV

Consider `COc1ccc(C#Cc2ccc3c(c2)[C@]2(C(=O)N3)[C@H](C(=O)N3CCCCCCC3)[C@H]3C(=O)O[C@H](c4ccccc4)[C@H](c4ccccc4)N3[C@@H]2c2ccc(O)cc2)cc1`, for which the composite z-score was 2.46 in [1]; 0.578 in test [2]; 0.102 in [3]; 0.295 in test [4]; 0.97 in test [5]; -0.234 in [6]. In addition, the composite z-score came out at 1.24 in test [7]; 2.24 in test [9]; 0.606 in test [10]; 1.56 in test [11]; 3.12 in test [15]; 1 in test [17]. The composite z-score in [18] came to 0.719; in [19], 1.1; in test [20], 0.426. Further, the z-score is 0.626 (inactive) in [8]; -0.0118 (inactive) in test [12]; 0.0345 (inactive) in test [13]; 0.595 (inactive) in test [14]; 0.209 (inactive) in test [16].
With `CC(C)OC(=O)CC(=O)CC(O)c1ccc([N+](=O)[O-])cc1` (stereo not given), the composite z-score is 0.231 in test [1]; 0.219 in test [2]; 0.0033 in [3]; 0.307 in test [4]; 0.795 in test [5]; 0.0916 in test [6]. In addition, the composite z-score in test [7] was 0.438; in test [9], 0.0731; in [10], -0.123; in [11], 0.65; in test [15] it was 1.27; in test [17] it was 0.0416. Moreover, the composite z-score in test [18] is -0.0624; in [19] it was 0.422; in test [20], -0.213. For the same compound, the z-score was 0.719 (inactive) in [8]; -0.0857 (inactive) in [12]; -0.26 (inactive) in test [13]; -0.34 (inactive) in test [14]; -0.215 (inactive) in [16].
Turning to `COCCOC(=O)N1C(=O)[C@@]2(c3cc(C#CCC(C(=O)OC)C(=O)OC)ccc31)[C@H](c1ccc(OCCO)cc1)N1[C@H](c3ccccc3)[C@H](c3ccccc3)OC(=O)[C@H]1[C@@H]2C(=O)Nc1nc2ccccc2s1`, the composite z-score in test [1] is -0.0598; in test [2], 0.215; in test [3] it was -0.17; in test [4], 0.383; in [5] it was 1.22; in test [6] it was -0.0762. Also, the composite z-score in test [7] is 1.23; in [9] it was 0.524; in [10], -0.148; in test [11], 1.57; in test [15], 0.828; in test [17] it was -0.122. The composite z-score in [18] is 0.994; in [19] it was 1.1; in test [20], -0.04. The z-score is 4.65 (inactive) in [8]; 2.28 (inactive) in [12]; 2.31 (inactive) in [13]; 4.03 (inactive) in [14]; 2.5 (inactive) in [16].
As to `COc1ccc([Si](C)(C)[C@@H]2[C@@H](CCn3cc([C@H](O)c4ccccc4)nn3)O[C@]3(C(=O)N(Cc4cccc(N5C(=O)c6cccc7cccc5c67)c4)c4ccccc43)[C@H]2C)cc1`, the composite z-score in test [1] is 0.022; in test [2], -0.362; in test [3], -0.146; in test [4], -0.472; in test [5] it was -0.643; in [6], 0.173. In addition, the composite z-score is 0.741 in test [7]; -0.0472 in test [9]; -0.309 in test [10]; 0.645 in test [11]; 0.98 in [15]; -0.139 in test [17]. The composite z-score in test [18] is -0.319; in test [19], -0.048; in test [20], -0.182. For the same compound, the z-score is -0.814 (inactive) in test [8]; 0.738 (inactive) in test [12]; 1.21 (inactive) in test [13]; 2.54 (inactive) in test [14]; -0.143 (inactive) in [16].
As for `O=C1OCC=C[C@H]2OC34C=CCN(c5ccc6ccccc6c5)C(=O)[C@H]3N(CCCCCO)C(=O)[C@@H]4[C@@H]12` (stereo not given in full), the composite z-score in test [1] was 1.43; in [2] it was -0.964; in [3] it was -0.0407; in test [4], -0.61; in test [5], -0.994; in test [6] it was 2.26. Besides, the composite z-score was 1.39 in [7]; -0.356 in test [9]; -0.338 in test [10]; -0.6 in test [11]; 3.68 in test [15]; 0.306 in test [17]. For the same compound, the composite z-score in [18] was -1.65; in [19] it was -1.04; in test [20] it was -0.177. The z-score is -0.139 (inactive) in [8]; -0.594 (inactive) in [12]; -0.955 (inactive) in test [13]; -0.515 (inactive) in test [14]; 0.198 (inactive) in [16].
